Experimental findings from PubChem BioAssay (Tox21) are described below.

The nature of assay [1]: qHTS assay for small molecules that induce genotoxicity in human embryonic kidney cells expressing luciferase-tagged ATAD5 (AID 651632). Note: % is set by controls: 0 for no effect and ±100 for the full control effect; nearly all actives have a fitted effect of over 15% in size. In a few lines: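 Increased luciferase signal from ATAD5-tagged reporter cells indicates DNA-damage-driven ATAD5 induction. HEK293T cells are treated for 16 hr at 37C before detection with Amplite.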
On the technique in general: qHTS replaces the single test concentration by a dilution series.

Assay [2] can be described thus: qHTS assay for small molecule agonists of the p53 signaling pathway - cell viability (AID 651633; calls by dose curve;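 note: p53RE-bla HCT reporter cells with a stable beta-lactamase p53 reporter; series mostly up to about 83 µM; % is set by controls: 0 for no effect and ±100 for the full control effect; nearly all actives have a fitted effect of over 30% in size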). In a few lines: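 p53RE-bla cells were treated with compound for 16 hours at 37 C. Cytotoxicity was then measured as CellTiter-Glo luminescence after 30 min at room temperature.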
Assay [3] can be described thus: qHTS assay for small molecule disruptors of the mitochondrial membrane potential - cell viability (AID 720634; calls by dose curve;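 note: human HepG2 liver cancer cells; series mostly up to about 83 µM; % is set by controls: 0 for no effect and ±100 for the full control effect; nearly all actives have a fitted effect of over 20% in size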). In a few lines:
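After overnight attachment at 37 C, HepG2 cells received compound or DMSO vehicle for 1 hr. Viability is then taken from ATP-driven luminescence following a 30 min room-temperature CellTiter-Glo step.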

Assay [4] can be described thus: qHTS assay to test for compound auto fluorescence at 590 nm (red) in HepG2 cells (AID 720674). Note: % is set by controls: 0 for no effect and ±100 for the full control effect. In a few lines:
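Fluorescence at 590 nm emission following 540 nm excitation was recorded from HepG2 wells one hour after compound transfer, with DMSO-only wells as vehicle and Rose Bengal sodium equivalency as the scale.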

A short description of assay [5]: qHTS assay to test for compound auto fluorescence at 535 nm (green) in HepG2 cells (AID 720675). Note: % is set by controls: 0 for no effect and ±100 for the full control effect.
Assay [6] can be described thus: qHTS assay to test for compound auto fluorescence at 460 nm (blue) in HEK293 cells (AID 720678). Note: % is set by controls: 0 for no effect and ±100 for the full control effect. In a few lines:
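Triamterene serves as the blue fluorophore standard. Compound signal at 405/460 nm is read in HEK293 wells (2,000 cells, 10% dialyzed FBS) after overnight treatment at 37C.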

Assay [7] can be described thus: qHTS assay to test for compound auto fluorescence at 590 nm (red) in HEK293 cells (AID 720679). Note: % is set by controls: 0 for no effect and ±100 for the full control effect. In a few lines:
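We plated HEK293 cells in 10% dialyzed FBS medium, let them adhere for 4-5 hr, then added 23 nL compound. Overnight at 37C and 5% CO2 preceded fluorescence measurement at 540/590nm.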

Assay [8] is described as follows: qHTS assay to test for compound auto fluorescence at 535 nm (green) in HEK293 cells (AID 720680). Note: % is set by controls: 0 for no effect and ±100 for the full control effect.
Assay [9] is described as follows: qHTS assay to test for compound auto fluorescence at 460 nm (blue) in HEK293 cell free culture (AID 720681). Note: % is set by controls: 0 for no effect and ±100 for the full control effect. The method, boiled down:
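Compounds were added to cell-free DMEM with 10% FBS and fluorescence read directly. The blue channel used 405 nm excitation and 460 nm emission, with triamterene as the reference fluorophore.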

Assay [10] in a line: qHTS assay to test for compound auto fluorescence at 535 nm (green) in HEK293 cell free culture (AID 720682). Note: % is set by controls: 0 for no effect and ±100 for the full control effect. The method, boiled down: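 Green-channel intensity (Ex/Em 485/535 nm) was recorded from compound-treated wells containing only DMEM with 10% FBS. Fluorescein provided the equivalency standard.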
Assay [11] is described as follows: qHTS assay to test for compound auto fluorescence at 590 nm (red) in HEK293 cell free culture (AID 720683). Note: % is set by controls: 0 for no effect and ±100 for the full control effect. In a few lines:
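Cell-free wells of DMEM with 10% FBS received compound, and intrinsic fluorescence was read at excitation/emission 540/590 nm. Values expressed as equivalence to Rose Bengal sodium.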

Assay [12] in a line: qHTS assay to test for compound auto fluorescence at 590 nm (red) in HepG2 cell free culture (AID 720684). Note: % is set by controls: 0 for no effect and ±100 for the full control effect. In a few lines: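 Compound was pinned into wells holding MEM with 10% FBS and no cells, and red fluorescence was read at Ex/Em 540/590 nm. Signal is expressed as auto fluorescence equivalency relative to Rose Bengal sodium.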
The nature of assay [13]: qHTS assay to test for compound auto fluorescence at 460 nm (blue) in HepG2 cell free culture (AID 720685). Note: % is set by controls: 0 for no effect and ±100 for the full control effect. The method, boiled down: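 Compound (23 nL) or DMSO pinned into cell-free MEM with 10% FBS; blue fluorescence read at 405/460 nm excitation/emission, expressed as auto-fluorescence equivalency to triamterene.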
Assay [14] can be described thus: qHTS assay to test for compound auto fluorescence at 535 nm (green) in HepG2 cell free culture (AID 720686). Note: % is set by controls: 0 for no effect and ±100 for the full control effect.
A short description of assay [15]: qHTS assay to test for compound auto fluorescence at 460 nm (blue) in HepG2 cells (AID 720687). Note: % is set by controls: 0 for no effect and ±100 for the full control effect. In a few lines: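 HepG2 cells in MEM with 10% FBS, attached overnight at 37 C, were exposed to compound or DMSO for 1 hr at 37 C, 5% CO2. Blue fluorescence was read at 405/460 nm, with triamterene as reference fluorophore.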
The target in assay [16] is Glucocorticoid receptor (Homo sapiens) (UniProt P04150). The assay can be described thus: qHTS assay to identify small molecule agonists of the glucocorticoid receptor (GR) signaling pathway (AID 720691; active = well fitted activation curve with a large enough effect in the signal ratio in the repeat runs, not every such curve was filed as active; the % refers to the signal ratio; note: % is set by controls: 0 for no effect and ±100 for the full control effect). The method, boiled down:
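Agonist mode in a HeLa line carrying a GRE-controlled beta-lactamase reporter. Compounds act for 18 h at 37 C before a 2 h room-temperature FRET substrate step and fluorescence reading.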

For assay [17] the target is unchanged. The assay can be described thus: qHTS assay to identify small molecule antagonists of the glucocorticoid receptor (GR) signaling pathway (AID 720692; active = well fitted inhibition curve with a large enough effect in the signal ratio in the repeat runs, not every such curve was filed as active; the % refers to the signal ratio; note: % is set by controls: 0 for no effect and ±100 for the full control effect). In a few lines: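 Cells plated, rested 4 h at 37 C/5% CO2; compounds in DMSO pin-transferred; dexamethasone added to 5 nM final; 18 h at 37 C; B/G FRET substrate added, 2 h room temperature; fluorescence measured.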

Assay [18] in a line: qHTS assay for small molecule disruptors of the mitochondrial membrane potential (AID 720635). Note: potency is the fitted concentration of half-maximal effect. In a few lines: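 HepG2 cells exposed to compound 1 hr at 37C, then Mito-MPS dye 30 min. Ratio read of aggregate (540/590 nm) versus monomer (490/535 nm) fluorescence.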
A short description of assay [19]: qHTS assay for small molecules that induce genotoxicity in human embryonic kidney cells expressing luciferase-tagged ATAD5 - cell viability (AID 651634; calls by dose curve; note: % is set by controls: 0 for no effect and ±100 for the full control effect; nearly all actives have a fitted effect of over 25% in size). In a few lines: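 Cytotoxicity counterscreen in HEK293T cells bearing an ATAD5-luciferase reporter: live-cell protease activity measured by CellTiter-Fluor fluorescence after 15.5 hr compound exposure.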

Unmarked numbers belong to inactive results. Inconclusive results are not listed. Activity calls are given as the source filed them. Unless noted, calls come from the whole dose curve; as a rule, active = well fitted curve in the direction sought with a large enough effect in the repeat runs; inconclusive = weak or mixed curves; inactive = no such curve, though single readings can be large; an effect the other way counts as inactive or inconclusive.

Sequence of Glucocorticoid receptor (Homo sapiens) (P04150 whole entry, looked up): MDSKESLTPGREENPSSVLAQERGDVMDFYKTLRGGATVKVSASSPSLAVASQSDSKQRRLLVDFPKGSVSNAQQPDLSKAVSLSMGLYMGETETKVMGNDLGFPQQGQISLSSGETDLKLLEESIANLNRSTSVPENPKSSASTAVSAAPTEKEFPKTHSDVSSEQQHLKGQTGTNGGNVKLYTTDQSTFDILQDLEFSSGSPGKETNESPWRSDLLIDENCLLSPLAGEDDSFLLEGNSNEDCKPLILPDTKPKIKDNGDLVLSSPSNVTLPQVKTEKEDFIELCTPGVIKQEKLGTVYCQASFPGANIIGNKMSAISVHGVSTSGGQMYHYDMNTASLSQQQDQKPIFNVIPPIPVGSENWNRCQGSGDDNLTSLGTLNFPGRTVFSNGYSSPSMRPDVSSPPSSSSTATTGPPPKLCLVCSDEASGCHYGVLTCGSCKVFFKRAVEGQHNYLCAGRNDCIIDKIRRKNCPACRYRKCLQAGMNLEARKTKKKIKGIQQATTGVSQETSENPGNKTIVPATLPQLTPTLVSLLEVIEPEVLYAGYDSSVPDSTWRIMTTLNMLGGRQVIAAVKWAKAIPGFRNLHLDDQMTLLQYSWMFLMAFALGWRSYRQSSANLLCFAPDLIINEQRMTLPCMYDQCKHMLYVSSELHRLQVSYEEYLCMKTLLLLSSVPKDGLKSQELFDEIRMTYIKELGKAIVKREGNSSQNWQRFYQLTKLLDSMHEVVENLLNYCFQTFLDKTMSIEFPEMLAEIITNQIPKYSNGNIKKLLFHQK

On to `O=C1CCC(=O)N1Cl`, for which the molecule was called inactive in assay [1], in [2], in [3], in assay [4], in [5] and in [6]. Moreover, the outcome in assay [7], in assay [8], in assay [9], in assay [10], in assay [11] and in [12] was inactive. In addition, the result in [13], in assay [14], in [15] and in assay [17] was inactive. Further, the Potency entry in [16] was “inactive”.

As for `CC1(C)CC(OC(=O)CCCCCCCCC(=O)OC2CC(C)(C)NC(C)(C)C2)CC(C)(C)N1`, the molecule was called inactive in assay [1], in assay [2], in assay [3] and in assay [17]. For the same molecule, the Potency in assay [18] is 2960 nM (active). The fluorescence, % of fluorescein control in [5] was -0.0628% [at 18.6 µM]; in assay [14], -0.17% [at 18.6 µM]. In assay [6], the fluorescence, % of triamterene was -0.0282% [at 18.6 µM]. Further, the fluorescence, % of fluorescent control in assay [7] is 0.252% [at 18.6 µM]; in [9] it was -0.182% [at 18.6 µM]; in assay [11] it was 0.038% [at 18.6 µM]; in assay [13], -0.0702% [at 18.6 µM]; in assay [15], -0.0104% [at 18.6 µM]. Moreover, in [8], the fluorescence, % of fluorescein was -0.0999% [at 18.6 µM]. Besides, the activity change in [10] is -0.0076% [at 18.6 µM]. Besides, the fluorescence, % of Rose Bengal in assay [12] was 0.143% [at 18.6 µM]. The Potency entry in [16] was “inactive”.

As for `N#Cc1ccccc1O`, the molecule was called inactive in assay [1], in assay [2], in [3], in assay [4], in [5] and in assay [6]. Also, the molecule was called inactive in assay [7], in [8], in assay [9], in [10], in assay [11] and in assay [12]. In addition, the result in assay [13], in assay [14], in [15] and in assay [17] was inactive. The Potency entry in assay [16] is “inactive”.

Consider `CCCC(=O)Nc1ccc(OCC(O)CNC(C)C)c(C(C)=O)c1` (centres undefined), for which the outcome in assay [1], in assay [2], in [3] and in assay [17] was inactive. Besides, in assay [4], the fluorescence, relative to Rose Bengal is -0.376% [at 18.6 µM]. The fluorescence, % of fluorescein control in assay [5] is -0.0898% [at 18.6 µM]; in assay [14], -0.0602% [at 18.6 µM]. In addition, in assay [6], the fluorescence, % of triamterene is 0.0234% [at 18.6 µM]. The fluorescence, % of fluorescent control in assay [7] was -0.0649% [at 18.6 µM]; in assay [9] it was 0.175% [at 18.6 µM]; in assay [11] it was 0.214% [at 18.6 µM]; in [13], -0.0068% [at 18.6 µM]; in [15], 0.0344% [at 18.6 µM]. Also, in assay [8], the fluorescence, % of fluorescein was -0.0845% [at 18.6 µM]. The activity change in assay [10] is -0.021% [at 18.6 µM]. For the same molecule, the fluorescence, % of Rose Bengal in [12] is -0.252% [at 18.6 µM]. Further, the Potency entry in assay [16] is “inactive”.

`OCCN1CCOCC1`: the molecule was called inactive in assay [1], in assay [2], in [3], in [5], in assay [6] and in [8]. In addition, the outcome in [9], in assay [10], in assay [11], in assay [12], in [13] and in assay [14] was inactive. Also, in assay [15], the molecule was classed as inactive. In addition, the Potency result in assay [19] was “inactive”.

Take `CC(O)CC(C)O` (centres undefined): the molecule was called inactive in [1], in assay [2], in [3], in [4], in assay [5] and in assay [6]. The outcome in assay [7], in assay [8], in [9], in assay [10], in assay [11] and in [12] was inactive. Besides, the call in [13], in assay [14] and in assay [15] was inactive. Moreover, in [16], the Potency entry was “inactive”.

For the molecule `COc1c2occc2c(OC)c2c(=O)cc(C)oc12`, the outcome in assay [1], in assay [3] and in assay [17] was inactive. The Potency result in assay [19] and in assay [16] was “inactive” in each case. In addition, in [4], the fluorescence, relative to Rose Bengal was 0.0231% [at 18.6 µM]. The fluorescence, % of fluorescein control is -0.275% [at 18.6 µM] in [5] and 0.0616% [at 18.6 µM] in assay [14]. In assay [6], the fluorescence, % of triamterene is 0.0098% [at 18.6 µM]. Further, the fluorescence, % of fluorescein in [8] is -0.0108% [at 18.6 µM]. In addition, the activity change in assay [10] is 0.0751% [at 18.6 µM]. The fluorescence, % of fluorescent control in assay [11] was -0.33% [at 18.6 µM]; in assay [13] it was -0.0661% [at 18.6 µM]; in assay [15], 0.0073% [at 18.6 µM]. For the same molecule, the fluorescence, % of Rose Bengal in assay [12] was -0.125% [at 18.6 µM].

On to `C=CCN1C[C@H](C(=O)N(CCCN(C)C)C(=O)NCC)C[C@@H]2c3cccc4[nH]cc(c34)C[C@H]21`, for which the call in assay [1], in [2], in assay [3], in assay [4], in assay [5] and in [6] was inactive. Moreover, the result in [8], in [9], in assay [10], in assay [11], in assay [12] and in assay [13] was inactive. In addition, the call in assay [14], in assay [15] and in assay [17] was inactive. Moreover, the Potency entry in [16] is “inactive”.
